NS1 function inh – qHTS Assay for Inhibitors of Influenza NS1 Protein Function; 270,000 compounds, 0.4% hits; Potency, µM (highest dose often 46.1 µM); note: actives are rising curves; nearly all actives have a fitted effect of over 50% in size
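A cell-based growth assay was used: compounds that relieve NS1-induced slow growth of budding yeast raise OD600. Assay medium was yeast nitrogen base with ammonium sulphate and -URA supplement, pH 6.0, with 2% galactose.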
Pf growth 96h – Primary qHTS for delayed death inhibitors of the malarial parasite plastid, 96 hour incubation. Potency, µM (top dose mostly 28.7 µM), hits mostly inhibitors. 320,000 compounds, 6.9% hits. P. falciparum luciferase reporter growth, 96 h; active = well fitted inhibition curve with a large enough effect; inconclusive = small, poorly fitted or top-dose-only effect, or another doubt; inactive = no such curve, though single readings can be large or run the other way
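Two parasite generations (96 h, 37 C, 5% CO2) of compound exposure in infected erythrocytes (0.05% parasitemia, 2% hematocrit). Luciferase-reporter P. falciparum; decreased luminescence indicates inhibited growth, aimed at apicoplast-acting delayed death.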
SARS PLP yeast – qHTS of Yeast-based Assay for SARS-CoV PLP. S. cerevisiae expressing SARS-CoV PLpro, growth rescue. Potency, µM (doses to about 32.9 µM), most hits filed as activators. 330,000 compounds, 0.19% hits; note: nearly all actives have a fitted effect of over 55% in size
RE007 growth inh – qHTS Assay for Inhibitors of the HIV-1 protein Vpr; 360,000 compounds, 0.21% hits; Potency, µM (highest dose often 92.2 µM), actives largely listed as inhibitors; S. pombe RE007 Vpr strain, BacTiter-Glo ATP luminescence, 24 h; active = well fitted falling curve with a large enough effect; inconclusive = small, poorly fitted or top-dose-only effect; inactive = no such curve, though single readings can be large or run the other way; note: nearly all actives have a fitted effect of over 50% in size
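Fission yeast RE007 carrying one integrated HIV-1 vpr copy, seeded at OD 0.01 in PMG+AL medium with 23 nL pinned compound. Grown 24 h at 30 degrees; viability read by BacTiter-Glo luminescence after 5 min.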
Pf growth 48h – Primary qHTS for delayed death inhibitors of the malarial parasite plastid, 48 hour incubation. P. falciparum luciferase growth in erythrocytes, 48 h. Potency, µM (doses to about 28.7 µM), hits mostly inhibitors. 310,000 compounds, 5.9% hits; active = well fitted inhibition curve with a large enough effect; inconclusive = small, poorly fitted or top-dose-only effect, or another doubt; inactive = no such curve, though single readings can be large or run the other way
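Luciferase-expressing parasites in RBCs, 2% Hct / 0.1% parasitemia final; RPMI 1640 + 0.5% Albumax; 37 C, 5% CO2, one generation; luminescence read-out, lower signal = inhibition.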
NS1 inh valid – Assay for Inhibitors of Influenza NS1 Protein Function: Hit Validation; activity change, negative = inhibition, % at 32.9 µM; 1,400 tested, under 10 active; influenza NS1 function cell assay, 15-point titration; AID 492980, 2010; shares compounds with NS1 function inh
Large screens that a line does not name were inactive (follow-up assays come after a bar, where shown). Only some compounds are listed: those with a hit (about 9.5% of all), similar ones and a draw of the others. Unless noted, calls come from the whole dose curve.

COc1cccc(C(=O)Nc2ncc3c(n2)CC(c2ccc(OC)cc2OC)CC3=O)c1 (stereo not drawn)	NS1 function inh 10µM, Pf growth 48h inconclusive | NS1 inh valid inactive
CCC1=C2CC[C@H]3C(=O)N(CC)C(=O)[C@H]3[C@H]2[C@@]2(Cc3ccccc3)C(=NCc3ccccc3)OC(=O)N2C1=O	Pf growth 96h inconclusive, Pf growth 48h inconclusive
CCOc1ccc(N2C(=O)CC(Sc3nc(C)cc(C)c3C#N)C2=O)cc1 (stereo not drawn)	NS1 function inh 12.6µM, Pf growth 96h inconclusive | NS1 inh valid inactive
CCOc1cc(/C=C2\C(=O)NC(=O)N(CCc3ccc(F)cc3)C2=O)ccc1O	NS1 function inh 0.355µM | NS1 inh valid inactive
CCNc1nc(NCC)n2c(SCC(=O)O)nnc2n1	NS1 function inh 10µM (no result: Pf growth 96h) | NS1 inh valid inactive
CC(=O)c1c(COC(=O)c2cccnc2)nc2ccccc2[n+]1[O-]	NS1 function inh 5.01µM (no result: Pf growth 48h) | NS1 inh valid inactive
COCc1cc(C)nc(SCc2ccc(Br)cc2)c1C#N	none (no result: NS1 function inh, Pf growth 96h, SARS PLP yeast, Pf growth 48h)
O=C(Nc1ccc(O)cc1)C1CC=CCC1 (stereo not drawn)	NS1 function inh 13µM, Pf growth 48h inconclusive | NS1 inh valid inactive
COc1cccc(N2CC(O)=C(c3ccccc3)C2=N)c1	NS1 function inh 7.1µM | NS1 inh valid inactive
COc1ccc(Cc2c(-c3ccc(F)cc3)nc3cc(C)c(Br)c(C)n23)c(C)c1	none (no result: NS1 function inh, Pf growth 96h, SARS PLP yeast, Pf growth 48h)
Cc1ccc(C2(C)NC(=O)N(CC(=O)NCCC3=CCCCC3)C2=O)cc1 (stereo not drawn)	NS1 function inh 11.2µM, Pf growth 96h inconclusive (no result: Pf growth 48h) | NS1 inh valid inactive
COC(=O)C1C(=O)C=C(Nc2ccc(F)cc2)CC1c1ccc(OC)cc1 (stereo not drawn)	none
CN1CCC[C@H]1c1cccnc1	none (no result: SARS PLP yeast)
CC(C)c1nc2n[nH]c(N)c2c2c1CSC(C)(C)C2	NS1 function inh 5.6µM, Pf growth 48h inconclusive (no result: Pf growth 96h) | NS1 inh valid inactive
Cc1ccc(S(=O)(=O)/N=C/c2ccc(N(C)C)cc2)cc1	none
CCCCOc1c(Br)cc(/C=C2\N=C(C)OC2=O)cc1OCC	NS1 function inh 3.55µM | NS1 inh valid inactive
Cc1ccccc1NS(=O)(=O)c1cc(C(=O)Nc2ccccc2-c2ccccc2)ccc1Cl	Pf growth 48h inconclusive
COC(=O)c1ccc2c(c1)C(=O)/C(=C/c1ccc(C)cc1)O2	NS1 function inh 10µM, Pf growth 96h inconclusive, SARS PLP yeast inconclusive | NS1 inh valid inactive
CC(C)(C)OC(=O)N1CCC(CC2CC(c3cccc(Br)c3)=NO2)(C(=O)NCC2CCCCC2)CC1 (stereo not drawn)	NS1 function inh inconclusive, Pf growth 96h inconclusive, Pf growth 48h inconclusive | NS1 inh valid inactive
COc1ccc(-n2c(O)c(/C=N/NS(=O)(=O)c3ccc(C)cc3)c3ccccc3c2=O)cc1OC	NS1 function inh 10µM, Pf growth 96h inconclusive, Pf growth 48h inconclusive | NS1 inh valid inactive
CN(C)N1C(N)=C(C#N)C(c2cccc3ccccc23)C2=C1CC(c1ccccc1)CC2=O (stereo not drawn)	NS1 function inh 22.4µM, Pf growth 96h inconclusive, Pf growth 48h 9.28µM | NS1 inh valid inactive
Cc1ccc(NC(=O)CCC(=O)N/N=C/c2coc3ccccc3c2=O)cc1	NS1 function inh 5.6µM | NS1 inh valid inactive
CCOC(=O)C1=C(c2ccccc2)NC(SCC(=O)Nc2ccccc2C)=C(C#N)C1c1ccco1 (stereo not drawn)	NS1 function inh 11µM, Pf growth 48h 8.3µM | NS1 inh valid inconclusive
CC(C)(C)c1nnc(N/N=C/c2ccccc2)n(N)c1=O	NS1 function inh inconclusive (no result: RE007 growth inh) | NS1 inh valid inconclusive
c1ccc(CC2CNc3ccccc3CN2)cc1 (stereo not drawn)	NS1 function inh 0.891µM, Pf growth 96h inconclusive | NS1 inh valid inactive
Cc1ccc(C(=O)NC(=S)Nc2cccc(NC(=O)c3ccccc3Cl)c2)cc1[N+](=O)[O-]	NS1 function inh 11µM | NS1 inh valid inconclusive
Cc1ccc(C2(C)NC(=O)N(CC(=O)N3CCN(C(=O)c4cccs4)CC3)C2=O)cc1 (stereo not drawn)	none (no result: NS1 function inh)
COC(=O)c1cc(NC(=O)c2cc(C(C)(C)C)nn2Cc2ccc(F)cc2)ccc1N1CCOCC1	NS1 function inh inconclusive, Pf growth 48h 6.6µM | NS1 inh valid inactive
N#Cc1c(-c2ccccc2)nc(SCC(=O)Nc2ccccc2)[nH]c1=O	none (no result: RE007 growth inh)
O=C(O)c1ccc(N=N/C(=N\Nc2ccc(C(=O)O)cc2)c2ccccc2)cc1	none (no result: NS1 function inh)
Cc1ccc2nc3c(cc2c1)CC1(C(=O)N(C)C(=O)N(C)C1=O)C1CCCCN31 (stereo not drawn)	none (no result: Pf growth 96h)
Cc1ccc(-n2nc3c(=O)n(CCCC(=O)N4CCC(C)CC4)nc(C)c3c2C)cc1	Pf growth 48h inconclusive
O=C(NC1CCCCC1)C(c1ccc(F)cc1)N(CCCN1CCOCC1)C(=O)c1ccc(CN2CCOCC2)o1 (stereo not drawn)	Pf growth 48h inconclusive
O=C(Nc1cc(Oc2ccccc2)cc([N+](=O)[O-])c1)C12CC3CC(C1)CC(n1cnc(Cl)n1)(C3)C2	NS1 function inh 2.2µM, Pf growth 96h inconclusive, Pf growth 48h inconclusive | NS1 inh valid inconclusive
COc1ccc(Cl)cc1NC(=O)c1sc2nc(C)nc(N3CCOCC3)c2c1C	Pf growth 96h inconclusive
N[C@@H](Cc1[nH]nc2ccccc12)C(=O)O	none (no result: Pf growth 96h, SARS PLP yeast, RE007 growth inh, Pf growth 48h)
CCOC(=O)c1cnn2c(C(F)(F)F)cc(-c3ccccc3)nc12	none
O=C1CC(c2ccco2)CC(O)=C1C=NCC1CCNCC1 (stereo not drawn)	NS1 function inh 10µM, Pf growth 96h inconclusive | NS1 inh valid inactive
CCOC(=O)c1c(-c2ccccc2)oc2ccc(O)c(CN(C)C)c12	Pf growth 96h inconclusive (no result: Pf growth 48h)
COc1cc(NC(=S)N2CCC(C(O)(c3ccccc3)c3ccccc3)CC2)cc(OC)c1	NS1 function inh 4.5µM, Pf growth 96h 2.1µM | NS1 inh valid inactive
N#Cc1ccccc1OCC(=O)OCC(=O)NC1CCS(=O)(=O)C1 (stereo not drawn)	none (no result: NS1 function inh)
CC(OC(=O)CC1CCCC1)C(=O)Nc1ccc(S(N)(=O)=O)cc1 (stereo not drawn)	none (no result: NS1 function inh)
CCOc1ccc(CNC(=O)c2ccc(Sc3ccc(Cl)cc3)c(NC(C)=O)c2)cc1OC	none
OC[C@@H]1CN(Cc2cccc(C(F)(F)F)c2)C[C@H](n2cnc3c(NC4CC4)ncnc32)O1	none (no result: NS1 function inh, Pf growth 96h, SARS PLP yeast, Pf growth 48h)
CC(C)NC(=O)C1(C)CCCN1Cc1ccccc1C#N (stereo not drawn)	none (no result: NS1 function inh, Pf growth 96h, SARS PLP yeast, Pf growth 48h)
O=C(N/N=C/c1ccc(N2CCOCC2)s1)c1ccc(NS(=O)(=O)c2cccs2)cc1	NS1 function inh 10µM, Pf growth 48h inconclusive | NS1 inh valid inactive
Cc1ccc(C)c(N2CCN(C(=O)CCNC(=O)Cn3ccc4ccccc4c3=O)CC2)c1	NS1 function inh inconclusive, Pf growth 48h inconclusive | NS1 inh valid inactive

High-throughput results (PubChem)
